High-throughput results: PubChem BioAssay, several laboratories
Compounds with a hit are over-represented: about 3.8% of the library has one in this group of screens.
ERa SRC1 pot: ER-alpha (human) coactivator binding potentiation. coactivator binding (% of control), % at 25.6 µM. P03372. TR-FRET ERalpha-LBD/SRC-Cy5 coactivator binding, 2 h; 100 = basal binding, no effect. actives 1.3% (n = 86,000); in the data active = activity above about 200%;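 also: binding measured in presence of low estradiol as agonist stimulus; 0% = peptide alone without receptor and 100% = receptor with peptide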
DAT uptake mod: changed human dopamine transporter uptake under cocaine IC80; Q01959; LLC-PK1 hDAT cells, [14C]-dopamine uptake with cocaine IC80; actives deviate in either direction; B-score at 10 µM; actives 1.3% (n = 110,000);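 active = Z score or B-score, a plate-position-corrected score, falls beyond the plate's 99.7% confidence bounds, in either direction; inactive = both scores lie inside the 99.7% bounds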;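 also: scored against the spread of the other compound wells on the same plate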
Target sequence (Q01959 whole entry, looked up): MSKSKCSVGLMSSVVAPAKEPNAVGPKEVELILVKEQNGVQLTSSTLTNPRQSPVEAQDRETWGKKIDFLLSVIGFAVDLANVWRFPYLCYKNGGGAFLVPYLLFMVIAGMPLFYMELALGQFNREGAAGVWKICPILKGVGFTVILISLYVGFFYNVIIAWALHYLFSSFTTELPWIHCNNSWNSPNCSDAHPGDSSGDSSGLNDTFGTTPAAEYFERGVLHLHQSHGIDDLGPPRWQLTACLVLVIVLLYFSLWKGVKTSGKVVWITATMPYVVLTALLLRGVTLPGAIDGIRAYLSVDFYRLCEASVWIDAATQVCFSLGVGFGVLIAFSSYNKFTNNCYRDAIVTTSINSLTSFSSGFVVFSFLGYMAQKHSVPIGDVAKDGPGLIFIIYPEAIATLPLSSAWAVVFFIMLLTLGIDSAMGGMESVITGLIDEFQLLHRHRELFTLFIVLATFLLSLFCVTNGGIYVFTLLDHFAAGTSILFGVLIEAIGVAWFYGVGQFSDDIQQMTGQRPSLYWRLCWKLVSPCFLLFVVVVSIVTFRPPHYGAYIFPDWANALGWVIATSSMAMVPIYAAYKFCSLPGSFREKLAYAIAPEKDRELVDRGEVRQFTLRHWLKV
MT1-MMP txn act: activates MT1-MMP transcription. HT1080 MT1-MMP promoter luciferase reporter, luminescence, overnight; stronger effect = higher value. activation factor at 10 µM. actives 0.16% (n = 86,000). AID 750;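 active = activation factor of at least 2 for MT1-MMP transcription at 10 µM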
ERb SRC1 inh: ER-beta (human) coactivator binding inhibition; TR-FRET ER-beta LBD / SRC1-Cy5 peptide binding; receptor agonist-loaded with 1 µM estradiol; inhibition, % at 25.6 µM; actives 1.3% (n = 86,000);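 active = compounds whose percent inhibition of the receptor-coactivator binding signal exceeds about 50% in the single-dose screen, limit read from the data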;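 also: 0% = receptor plus peptide wells without compound and 100% = peptide-only wells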
ERa SRC1 inh: ER-alpha (human) coactivator binding inhibition; P03372; TR-FRET ER-alpha LBD / SRC-1 peptide, estradiol-bound; inhibition, % at 25.6 µM; actives 1.7% (n = 86,000); in the data active = inhibition above about 50%;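 also: 0% = receptor plus peptide control and 100% = peptide only without receptor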
The depositor's hits bear a star; x = no result shown; [ ] = another dose, or the depositor's remark.

SMILES	ERa SRC1 pot	DAT uptake mod	MT1-MMP txn act	ERb SRC1 inh	ERa SRC1 inh
O=C(NCCSCc1ccc(Cl)cc1Cl)c1ccc(CN2CCOCC2)cc1	x	3.2*	x	x	x
CCO[C@H]1OC(C(N)=O)=C[C@@H](C(C)(C)C)[C@@H]1CCCO	x	0.52	x	x	x
CCC/C(O)=N\S(=O)(=O)c1ccc(N=NN(C)C)cc1	96	-0.052	1.2	-7	12
CC(=O)Nc1cccc(-c2nnc(SCC(=O)n3c4c(c5ccccc53)CCCC4)n2C)c1	158	1.2	1.2	18	5
COCc1nnc(NC(=O)CSc2ccc(C)cc2)s1	79	-1.1	1.1	7	6
CCN(CC)S(=O)(=O)c1ccc(C(=O)NCc2ccc(C)cc2)cc1	105	0.11	1	62*	-8
Cc1nc(/C=[N+](\[O-])C(C)(C)/C=N/O)n(O)c1C	114	0.43	1	56*[fluorescence artefact?]	-5
CCOC(=O)c1cccc(NC(=O)c2cccs2)c1	114	0.87	1.5	79*	-3
CC(NC(=O)c1ccccc1NC(=O)c1ccco1)c1ccccc1 (stereo not drawn)	241*[fluorescence artefact?]	-0.25	1.2	12	34
O=C1Nc2ccccc2C12OCCS2 (stereo not drawn)	96	-0.18	1.1	54*	-5
CSc1ccc(-c2nnn(Cc3ccc(Br)cc3)n2)cc1	93	-0.3	1.3	1	4
O=C1CN(C(=O)COC(=O)C23CC4CC(CC(O)(C4)C2)C3)c2ccccc2N1	103	0.21	1.1	5	0
CCCOCC1CC2(SC(=Nc3ccc(C)cc3)NC2=O)C(=O)O1 (stereo not drawn)	106	-0.4	1	69*[fluorescence artefact?]	-6
COC(=O)c1sccc1NC(=O)c1cc(OC)cc(OC)c1	440*[fluorescence artefact?]	-8*	0.8	28	26
O=C(Nc1ccccc1N1CCN(c2ccc(F)cc2)CC1)c1ccccc1	89	-1.7	1	-6	2
C[C@@H]1C=C[C@](Cc2ccccc2)(C(=O)NCCN2CCOCC2)N1C(=O)c1ccccc1	x	x	1	x	x
O=C(O)C[C@H]1c2cc(C(F)(F)F)ccc2S(=O)(=O)N1Cc1ccccc1	x	0.34	x	x	x
Cn1nc(C(=O)Nc2sccc2C(N)=O)ccc1=O	21	-0.42	1.1	54*[fluorescence artefact?]	63*[fluorescence artefact?]
CN(C)CC(=O)N1c2ccccc2CCc2ccc(NC(=O)c3ccc(N)cc3)cc21	36	0.43	1.1	69*[fluorescence artefact?]	79*
COC(=O)c1ccc(OC(=O)c2ccco2)cc1	111	-7.5*	1.1	-22	-18
CN(C)c1ccc(/C=C/c2cc[n+](C)cc2)cc1	106	-3.7*	1	-14	-30
CCOC(=O)CN(C(=O)CSc1nnc(CNc2ccc(F)cc2)n1CC)c1ccc(F)cc1	223*	0.26	x	-8	-3
COC(=O)[C@@H]1C[C@@]1(C)[C@@H](NC(=O)OCc1ccccc1)c1ccccc1	x	x	1.1	x	x
COC(=O)c1cc(S(=O)(=O)n2nc(C)c(Br)c2C)c(Cl)cc1Cl	113	x	1.1	6	-7
COc1cccc(-c2nc(SC)nc3sc(C(=O)NC(C)(C)C)c(N)c23)c1	x	0.26	x	x	x
SMILES	ERa SRC1 pot	DAT uptake mod	MT1-MMP txn act	ERb SRC1 inh	ERa SRC1 inh
O=C(NCc1ccc(F)cc1)C(=O)NCC1OCCN1S(=O)(=O)c1cccs1 (stereo not drawn)	x	-0.028	x	x	x
O=C(CSc1nc2cccnc2n1Cc1ccccc1)NC1CCCCC1	93	0.75	1.1	-8	1
O=C(CSc1oc(-c2ccc(F)cc2)nc1S(=O)(=O)c1ccc(F)cc1)NCC1CCCO1 (stereo not drawn)	86	-0.29	1	16	15
Nc1nc(N2C(=O)C3CC=CCC3C2=O)nn1-c1ccccc1 (stereo not drawn)	116	-0.95	1.2	-8	57*
O=C1NCCN1CCNS(=O)(=O)c1ccc2ccccc2c1	122	0.31	1	-8	58*[fluorescence artefact?]
COC(=O)C[C@H]1c2cc(C(F)(F)F)ccc2S(=O)(=O)N1Cc1ccc(OC)cc1	x	0.72	x	x	x
CN1CCN(c2ccccc2NC(=O)c2ccc(-c3ccccc3)cc2)CC1	109	4.9*	1.3	2	-4
O=C1CCCC(O)=C1C(C#Cc1ccccc1)C1=C(O)CCCC1=O	24	1.2	1	52*[fluorescence artefact?]	34
O=C(O)c1ccccc1-c1ccccc1C(=O)NCCCO	97	0.93	1.1	2	-7
O=C1Cc2ccccc2N1c1c(Cl)cccc1Cl	124	-0.29	2.2*	1	-3
CC(=O)Nc1nnc(SCC(=O)NCC2CCCO2)s1 (stereo not drawn)	x	-0.4	1	x	x
Cc1ccc2cc(CN(CCCN3CCOCC3)C(c3nnnn3Cc3ccco3)C(C)C)c(=O)[nH]c2c1C (stereo not drawn)	95	3.7*	1.1	-5	-3
COc1ccc(CSc2nnc3n(C)c(=O)c4c5c(sc4n23)CCCC5)cc1	98	x	0.9	-2	1
CNC(=O)[C@H](C)/C=C(\I)C(NC(=O)OCc1ccccc1)c1ccc(C(=O)OC)cc1 (stereo partly drawn)	x	x	1.1	x	x
Cc1ccc(CNC(=O)C2CCCN(c3nc4ccccc4o3)C2)cc1 (stereo not drawn)	114	x	1.1	49	-12
CC(C)C(=O)Nc1cccc(C(=O)Nc2nnc(C(C)C)s2)c1	100	1.1	1.6	-22	-17
CCOc1ccc(S(=O)(=O)N2CCc3ccccc3C2)cc1	108	0.15	1.2	-10	-7
O=C(Nc1ccc2oc(-c3cccnc3)nc2c1)c1ccc(Br)o1	206*[fluorescence artefact?]	0.014	1.1	38	69*[fluorescence artefact?]
CS(=O)(=O)N(CC(=O)N/N=C/c1cc([N+](=O)[O-])ccc1Cl)c1ccccc1	x	2*	x	x	x
CCCCC1=CC2=C(c3ccco3)C(=O)C(C)(OC(=O)c3ccc(OC)cc3)C(=O)C2=CN1c1ccccc1 (stereo not drawn)	x	1.2	x	x	x
O=C(Nc1nc2ccccc2s1)C1CC(=O)N(c2ccc(Br)cc2)C1 (stereo not drawn)	90	-0.057	1.1	-3	-1
CCCCCc1nc2c(C#N)c(-c3ccc(Cl)cc3)ccn2n1	x	0.43	x	x	x
O=S(=O)(/C=C/c1ccccc1)N1CCN(c2cccc(Cl)c2)CC1	111	0.53	1	-1	3
CCOC(=O)/C(C#N)=C\C1=C(N2CCCC2)CC(C)(CC)OC1 (stereo not drawn)	107	-0.32	1.1	-7	0
O=c1nc2s/c(=C\c3ccco3)c(=O)n2nc1Cc1ccc(F)cc1	4	0.57	1	88*	96*[fluorescence artefact?]
COc1ccc(CN2CC[C@H]3C=CC[C@@H](C(=O)NCCc4ccccc4)[C@H]3C2=O)cc1OC	x	1.1	x	x	x
O=C(NC1CCCC1)c1ccc2nc(-c3ccco3)c(-c3ccco3)nc2c1	11	x	1	93*[fluorescence artefact?]	94*[fluorescence artefact?]
CC(C)(C)n1nnnc1CN(Cc1ccco1)Cc1cc2cc3c(cc2[nH]c1=O)OCO3	92	1.5*	0.9	50	12
CC(C)CCN1CC(O)=C(c2nc(-c3ccc(Cl)cc3)cs2)C1=N	219*	-0.1	1	28	24
O=C1C(C=NCc2cccnc2)=C(O)c2ccccc21	119	-0.27	0.9	4	7
